Most compounds without a hit are left out; they make up all but 4.1% or so of the library.
PolyA inh: polyadenylation inhibitors in yeast reporter cells, primary screen, luminescence, S. cerevisiae. S. cerevisiae SKY197-pL101 polyadenylation reporter, beta-gal luminescence; efflux-impaired pdr1/pdr3 knockout yeast; score 100 = 6 SD above DMSO. AID 1875, 2009. 300,000 compounds, 0.02% hits. activity score, % at 12 µM;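 active means lowest replicate activity score at least 50, where 100 means six control SD above control mean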;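 further: yeast exposed to compound for 9 h at 30 °C; higher score means more reporter readthrough which indicates perturbed polyadenylation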
DAX1 inh-1: DAX1 (NR0B1) inhibitors, primary screen, cell-based, HEK293, Gal4-DAX1, luciferase luminescence; HEK293 Gal4-DAX1 luciferase reporter; 340,000 compounds, 0.99% hits; inhibition, % at 6.75 µM; Nuclear receptor subfamily 0 group B member 1 (Homo sapiens), P51843;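 active means inhibition above the mean over all tested compounds plus 3 SD, cut at about 4.2% in these data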;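 further: 0% = DAX1-transfected cells with DMSO and 100% = empty-vector control cells with DMSO; inhibition shows as a rise in luminescence from relieved DAX1 repression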
Target sequence (P51843 207-470 limits assumed): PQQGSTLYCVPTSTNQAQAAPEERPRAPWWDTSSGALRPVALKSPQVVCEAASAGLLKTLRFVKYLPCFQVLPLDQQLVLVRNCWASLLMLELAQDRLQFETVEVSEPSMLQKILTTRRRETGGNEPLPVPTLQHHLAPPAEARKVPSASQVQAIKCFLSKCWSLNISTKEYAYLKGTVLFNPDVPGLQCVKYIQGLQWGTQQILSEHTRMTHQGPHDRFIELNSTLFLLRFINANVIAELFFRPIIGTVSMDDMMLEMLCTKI
hgDAF-12 ag: H. glycines DAF-12 receptor agonists, primary screen, cell-based, luminescence, HEK293, GAL4 fusion, UAS-luciferase | HEK293 GAL4-hgDAF12 UAS-luciferase reporter, agonist luminescence; normalized to butyrate control | activation, % at 6.8 µM | 370,000 compounds, 1.8% hits | AID 687014, 2013;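 active means activation above a cutoff set at the mean of all screened compounds plus 3 SD, cut at about 10% in these data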;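 further: 0% = DMSO wells and 100% = sodium butyrate wells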
hcDAF12 agonist: H. contortus DAF-12 nuclear receptor activators, primary screen, cell-based, luminescence, HEK293, lit1-tk-luc reporter; 370,000 compounds, 1.4% hits; activation, % at 6.8 µM; AID 652067, 2013; HEK293 hcDAF-12 lit1-tk-luc reporter; 0% DMSO, 100% Δ7-dafachronic acid;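 active means activation above the mean of all tested compounds plus 3 SD, cut at about 5.5% in these data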;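 further: 100% = response to 3 µM Δ7-dafachronic acid high control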
DAX1 inh-2: DAX1 (NR0B1) inhibitors on StAR promoter, primary screen, cell-based, luminescence, SF-1 (NR5A1), full-length DAX-1. 370,000 compounds, 1.1% hits. inhibition, % at 6.8 µM. HEK293T StAR-luciferase reporter, SF-1/DAX-1 repression relief. AID 652010, 2013;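 active means inhibition above the mean over all tested compounds plus 3 SD, cut at about 3.6% in these data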;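 further: 0% = DAX-1 cells with DMSO and 100% = cells lacking DAX-1 with DMSO; higher inhibition means more luminescence from relief of DAX-1 repression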
ssDAF12 agonist: S. stercoralis DAF-12 nuclear receptor activators, primary screen, cell-based, luminescence, HEK293, GRIP1 co-expression, lit1-tk-luc. HEK293 ssDAF-12/GRIP1 lit1-tk-luc reporter; % of 3 µM dafachronic acid response. activation, % at 6.8 µM. 370,000 compounds, 1% hits;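 active means activation above the mean over all tested compounds plus 3 SD, cut at about 0.9% in these data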;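 further: 0% = DMSO-only wells and 100% = 3 µM delta7-dafachronic acid wells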
Active calls of the source: *; . = no result shown.

SMILES	PolyA inh	DAX1 inh-1	hgDAF-12 ag	hcDAF12 agonist	DAX1 inh-2	ssDAF12 agonist
O=C(CC(C(=O)O)c1ccc(Cl)cc1Cl)c1ccc(Cl)cc1 (stereo not drawn)	3	1	0	5.9*	0	-1
C[C@]12C(=O)N(c3ccccc3)C(=O)N1[C@@H]1c3ccccc3OC[C@@H]1[C@H]2c1ccccc1	-6	-1	-2	-1	0	-1
COC(=O)[C@]12C[C@H](CC(=O)NCc3cccc(C(F)(F)F)c3)C(=O)N(Cc3cccc4ccccc34)C1=C[C@H](C(C)(C)C)O[C@@H]2C	.	.	-2	1	-1	-1
COc1ccc(S(=O)(=O)NCc2ccco2)cc1C(=O)N1CCOCC1	-6	1	2	0	0	-1
COC(=O)[C@H]1C[C@@]2(C)c3ccccc3N(C(=O)OC(C)(C)C)[C@H]2N1C(=O)OC(C)(C)C	.	.	0	-1	-1	0
O=[N+]([O-])c1cncc2[nH]cnc12	.	.	3	-1	2	-2
CCN(CC(=O)Nc1ccccc1C(F)(F)F)C(=O)c1oc2ccc(OC)cc2c1C	8	1	5	-1	4.2*	0
Cc1n[nH]c(C)c1CCC(=O)N/N=C/c1c[nH]c2ccccc12	18	1	1	6.1*	1	2.1*
CCNC(=S)Nc1c(C)n(C)n(-c2ccccc2)c1=O	27	1	4	-1	0	-1
O=C(Nc1ccc([N+](=O)[O-])cc1)C(Cc1ccccc1)N1C(=O)c2cccc3cccc(c23)C1=O (stereo not drawn)	-3	0	3	5	0	1.4*
Cc1c(C(C)(C)C)s/c(=N/S(=O)(=O)c2ccccc2)n1C	-6	-1	-2	-2	0	0
COc1ccccc1NC(=O)Nc1ccc2c(c1)OCCO2	20	8.0*	13*	1	2	0
CCCc1cc(=O)oc2cc(OC(C)C(=O)NCC3CCC(C(=O)O)CC3)c(Cl)cc12 (stereo not drawn)	-30	4.5*	1	-1	1	-1
Nc1ccc2nc(Cc3ccccc3)[nH]c2c1	0	4.6*	-3	1	0	-1
Cc1cccc(NC(=O)C2CCCN2S(=O)(=O)c2cccnc2)c1C (stereo not drawn)	.	.	1	-1	0	-1
CCCCCCCc1c(O)nc(SCC(=O)O)[nH]c1=O	-16	5.1*	-2	0	0	-2
O=C(OCc1cn(Cc2ccc(F)cc2F)nn1)N1CCOCC1	.	.	0	-1	-2	-1
O=C(c1ccccc1Oc1ccccc1)N1CCC(Oc2cccnc2)CC1	.	.	0	-2	-1	0
O=C(/C=C/c1ccc(OC2CSC2)cc1)c1ccc(Cl)cc1	14	2	2	5.6*	0	-1
CC1CCCCC1NC(=O)COC(=O)C12CC3CC(CC(Cl)(C3)C1)C2 (stereo not drawn)	19	6.0*	2	0	0	-2
O=C(N/N=C/c1ccc2c(c1)OCO2)C(=O)Nc1ccc2ccccc2c1	1	.	2	0	0	0
C[C@@H](c1ccccc1)N1C[C@@H](COCc2ccccc2)Oc2cc(N3CCC[C@H]3C(N)=O)ccc2S1(=O)=O	.	.	3	1	1	4.2*
O=C(Nc1ccccc1C(=O)O)c1ccc(NC(=O)C2CC2)cc1	10	-2	-1	1	-1	-1
O=C(O)c1cccc(NC(=O)c2ccc(Cl)c(S(=O)(=O)N3CCCCCC3)c2)c1	-3	-4	11*	2	2	0
CC1Sc2ccc(C(=O)Nc3ccccc3OC(F)F)cc2NC1=O (stereo not drawn)	-17	1	6	0	4.3*	-1
SMILES	PolyA inh	DAX1 inh-1	hgDAF-12 ag	hcDAF12 agonist	DAX1 inh-2	ssDAF12 agonist
N/C(=N\OC(=O)COc1ccccc1)c1ccncc1	10	5.3*	4	-1	0	-1
CCOC(=O)c1sc(NC(=O)c2cc3ccccc3o2)nc1C	-15	1	4	1	3	-1
N/C(=N\OC(=O)CSc1ccccc1)c1ccncc1	6	2	8	5.7*	4	0
COc1cccc(/C=N/n2c(C)nc3ccccc3c2=O)c1O	10	5.5*	1	0	1	-1
Fc1cccc(F)c1[B-](F)(F)F	.	0	11*	-1	1	-1
CCOc1ccccc1NC(=O)c1cc2c(C)nn(-c3ccccc3)c2s1	.	.	2	-1	0	-1
Cc1cccc(-c2cccc3c4c([nH]c23)[C@@H]2C[C@H](N(C)C(=O)c3ccccc3F)[C@H]([C@H](C)O)CN2CC4)c1	.	.	-1	2	0	-2
CC(C)(C)NC(=O)C1Cc2ccccc2CN1 (stereo not drawn)	-11	7.3*	0	0	1	-1
O=C(NC1=NCCS1)c1cccc(NC(=O)c2ccco2)c1	7	-1	0	4	0	-1
CCOc1ccc(CCNC(=O)c2ccc(Oc3ccccc3)cc2)cc1OCC	.	.	-2	-3	.	-2
O=C(Nc1ccc2c(c1)CCC2)c1ccc(Br)o1	11	3	13*	5.8*	2	0
COc1cc(/C=C/C(=O)OCC(=O)NC(=O)NC(C)(C)C)ccc1O	17	4.5*	0	0	-1	-1
COc1ccc(CCNC(=O)c2cccc(S(=O)(=O)N3CCc4ccccc4C3)c2)cc1	.	0	-1	0	-1	-1
CC1CCN(C(=O)CC#N)CC1	-2	1	0	0	0	0
O=C1NCCNC1(c1c[nH]c2ccccc12)C(F)(F)F (stereo not drawn)	10	1	3	5	0	1.4*
COC(=O)C1=C(C)N(Cc2ccc(C(F)(F)F)cc2)C(=NCc2ccccc2C(F)(F)F)NC1c1ccccc1C(F)(F)F (stereo not drawn)	.	.	-3	-1	0	-1
COc1cc(C=NNc2ccccc2)ccc1OC(=O)c1ccccc1	.	1	-2	0	0	-1
O=C(O)c1oc2ccc(Br)cc2c1-n1cccc1	18	7.0*	0	1	0	-1
CCN1CCN(c2ccc(S(=O)(=O)N3CCOCC3)cc2NC(=O)c2cc(F)c(F)c(F)c2F)CC1	.	-1	-1	-1	0	-1
CCSc1nnc(NC(=O)c2ccco2)s1	-7	0	4	0	1	-1

Screening data: PubChem, several laboratories
